Screening data as filed in PubChem BioAssay.
TLR4-MyD88 BLA = blocks binding of human TLR4 to MyD88; O00206+Q99836; HeLa CL3-4 TLR4/MyD88 BLA complementation, FRET ratio; inhibition, % at 8.4 µM; actives 0.18% (n = 200,000); in the data active means inhibition above about 25%;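 further: 0% = vehicle and 100% = reference inhibitor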
Myeloid diff 2 = myeloid differentiation induction; ER-HoxA9 myeloid progenitors, lysozyme-GFP differentiation, flow cytometry; calls only at 10 µM; actives 1% (n = 360,000); AID 624256;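 active means normalized GFP-positive differentiation at or above the plate's own cutoff, the solvent-only control mean plus 3 SD; inconclusive means no clear call, values can overlap the other calls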;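 further: cells exposed to compound for four days before flow analysis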
NOD2-RIPK2 inh = blocks binding of human NOD2 to RIPK2. CHO BLA complementation NOD2-RIPK2, CCF4 ratio. inhibition, % at 4.98 µM. AID 624267. O43353. actives 0.38% (n = 360,000); in the data active means inhibition above about 21%;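 further: 0% = vehicle only and 100% = reference blocker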
TLR9-MyD88 inh = inhibitors of human TLR9-MyD88 binding; inhibition, % at 4.98 µM; AID 504734; CHO BLA complementation TLR9-MyD88, CCF4 FRET ratio; actives 0.21% (n = 340,000); Q9NR96+Q99836;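 active means inhibition above the mean over all tested compounds plus 3 SD, cut at about 21% in these data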;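 further: 0% = DMSO only wells and 100% = clavulanate BLA inhibitor control wells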
TLR4 MyD88 cnf = TLR4-MyD88 interaction inhibition confirmed; shares compounds with TLR4-MyD88 BLA; HeLa CL3-4 BLA complementation, CCF4 FRET ratio; inhibition, % at 8.4 µM; actives 50% (n = 350); AID 941;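 active means mean inhibition across three repeat runs above about 25% carried over from the earlier screen, limit read from the data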;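 further: plate controls were DMSO only for no effect and clavulanic acid blocking BLA at full dose for full effect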
BLA inh HeLa = counter-screen for TLR4-MyD88 inhibitors: beta-lactamase reporter inhibitors; inhibition, % at 8.4 µM; shares compounds with TLR4-MyD88 BLA; actives 63% (n = 350); HeLa BLA reporter, CCF4 FRET ratio; AID 1237;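 active means mean inhibition over three repeats above about 26% taken from the earlier screen, limit read from the data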;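 further: HeLa cells stably expressing beta-lactamase reporter as counterscreen for TLR4-MyD88 inhibitors; 0% = DMSO and 100% = clavulanic acid full inhibition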
TLR9-MyD88 conf = confirmation of human TLR9-MyD88 binding inhibitors; shares compounds with TLR9-MyD88 inh; CHO TLR9/MyD88 BLA complementation, CCF4 FRET ratio; inhibition, % at 4.98 µM; actives 51% (n = 680);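 active means mean inhibition across three repeats above about 21% taken from the earlier screen, limit read from the data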;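 further: blue over green emission ratio reports constitutive TLR9 MyD88 association via BLA complementation; 0% = DMSO vehicle wells and 100% = clavulanate BLA inhibitor wells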
BLA counter-1 = counter-screen for TLR9-MyD88 inhibitors: non-selective beta-lactamase inhibitors | actives 7% (n = 680) | inhibition, % at 4.98 µM | AID 540251 | shares compounds with TLR9-MyD88 inh | CHO-BLA cells, CCF4 FRET ratio, BLA reporter;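 active means mean inhibition above a 50% cutoff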;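 further: counterscreen of TLR9-MyD88 hits on CMV-driven BLA in CHO-K1 cells; 0% = DMSO alone and 100% = clavulanate blocking BLA; higher means less blue over green ratio so more BLA blockade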
TLR9 CHO cytotox = counter-screen for TLR9-MyD88 inhibitors: cytotoxicity in CHO cells | shares compounds with TLR9-MyD88 inh | luminescence | inhibition, % at 4.98 µM | actives 39% (n = 680) | AID 588336; in the data active means inhibition above about 11%
Myeloid diff CP1 = myeloid differentiation induction; shares compounds with Myeloid diff 2; ER-HoxA9 myeloid progenitors, GFP/Mac1 double-positive flow; calls only; actives 2% (n = 2,300); AID 651706;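 active means share of green or green-and-red cells above 9 and 9% in run 1 or 4 and 3% in run 2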
GFP autofluor = counter-screen for myeloid differentiation promoters: compound fluorescence; shares compounds with Myeloid diff 2; ER-HoxA9 myeloid progenitors, no estrogen, GFP autofluorescence flow cytometry; vehicle wells 0%, positive control 100%; fluorescence response, % (concentration not given with the values); actives 7.4% (n = 2,300);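 active means over 5% cells positive for green fluorescent reporter, or over 2% positive for both it and APC stain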;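 further: range taken on the double positive population between DMSO and positive control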
NOD2-RIPK2 conf = confirmation of human NOD2-RIPK2 interaction inhibitors; shares compounds with NOD2-RIPK2 inh; CHO cells, NOD2-RIPK2 BLA complementation, CCF4 FRET; inhibition, % at 4.98 µM; actives 70% (n = 1,200);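 active means mean inhibition across replicates above a set limit taken from the earlier primary screen, cut at about 21% in these data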;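 further: 0% = DMSO-only wells and the high end = clavulanate BLA-blocked wells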
BLA counter-2 = hits BLA reporter in NOD2-RIPK2 inhibitor counterscreen; actives 57% (n = 1,200); shares compounds with NOD2-RIPK2 inh; CHO BLA reporter, CCF4 FRET ratio; inhibition, % at 4.98 µM;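 active means mean inhibition above the low-control mean inhibition plus three low-control SD, cut at about 11% in these data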;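 further: 0% = DMSO only wells and 100% = clavulanate high control wells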
Starred values were filed as active, the others as inactive; i = inactive; ? = inconclusive; . = no result given; + = active, no number. Shown are actives, neighbours in structure and some others; about 1.5% of the full set was active somewhere.

SMILES	TLR4-MyD88 BLA	Myeloid diff 2	NOD2-RIPK2 inh	TLR9-MyD88 inh	TLR4 MyD88 cnf	BLA inh HeLa	TLR9-MyD88 conf	BLA counter-1	TLR9 CHO cytotox	NOD2-RIPK2 conf	BLA counter-2	others
CCOC(=O)c1ccc(NC(=O)Cn2ncc(Cl)c(Cl)c2=O)cc1	27*	?	52*	27*	37*	11	24*	15	99*	65*	14*
COC(=O)C1=C(C)N(Cc2ccccc2)C(=NCc2cccc(C(F)(F)F)c2)N[C@H]1c1cccc(C(F)(F)F)c1	.	?	-3	-8	.	.	.	.	.	.	.
Nc1c(C(=O)Nc2nc3ccccc3s2)sc2nc(-c3cccs3)ccc12	65*	+	-8	25*	48*	77*	48*	48	42*	.	.
COc1ccccc1NC(=O)c1sc2nc(-c3ccco3)ccc2c1N	26*	i	34*	42*	21	51*	34*	34	3	.	.
COc1ccc(C2C(C#N)=C(C)NC3=C2C(=O)CC(C)(C)C3)cc1 (stereo not given)	8	i	-2	-4	.	.	.	.	.	.	.
COc1cc(CNc2ccc(S(N)(=O)=O)cc2)ccc1OCc1ccccc1F	.	i	-7	1	.	.	.	.	.	.	.
O=C(Nc1cccc2[nH]c([C@H]3C[C@H](O)[C@@H](CO)O3)nc12)NC(c1ccccc1)c1ccccc1	.	i	3	.	.	.	.	.	.	.	.
CCCCCCn1c(=O)[nH]c2nc3cc(N)c(C)cc3nc2c1=O	28*	i	42*	32*	18	43*	20	19	-5	45*	49*
O=C1c2cccc3c(N4CCCCC4)ccc(c23)C(=O)N1c1cccc(O)c1	50*	+	54*	42*	35*	55*	35*	33	11*	61*	68*	Myeloid diff CP1=i;GFP autofluor=0
O=C(N1CCOCC1)C12OC3CC(CC(C3)O1)O2	.	i	-18	.	.	.	.	.	.	.	.
CC(=O)Nc1cc(-c2cccc(NS(C)(=O)=O)c2)cn2c(-c3cccc(C(F)(F)F)c3)cnc12	.	i	-6	.	.	.	.	.	.	.	.
CCC(=O)OCCNc1cc(Sc2nc3ccccc3[nH]2)c2nonc2c1[N+](=O)[O-]	29*	?	80*	56*	20	-10	.	.	.	93*	48*
CCc1ccc2c(Cl)c(C(=O)N/N=C/c3c[nH]c4ccccc34)sc2c1	2	i	-5	-20	.	.	.	.	.	.	.
O=c1[nH]cnc2c1ncn2C1OC(CO)CC1F (stereo not given)	.	i	-6	.	.	.	.	.	.	.	.
COc1ccc(-c2ccc3c(N)c(C(=O)c4cccc(OC)c4)sc3n2)cc1	31*	i	25*	12	28*	57*	.	.	.	45*	56*
CC(=O)Nc1nc2n(n1)C(c1ccc(F)cc1)C=C(c1ccccc1)N2 (stereo not given)	34*	i	41*	41*	36*	56*	7	8	4	-1	3
CC(=O)C1=C(O)C=C(c2ccco2)CC1c1ccco1 (stereo not given)	1	i	-7	-1	.	.	.	.	.	.	.	Myeloid diff CP1=i;GFP autofluor=0
